In the library only some 4.6% were active in any assay of this set; here they are far more common.
TIM10 inh: TIM10 yeast growth inhibition. actives 1.4% (n = 330,000). AID 463195. S. cerevisiae TIM10 strain growth, BacTiter-Glo luminescence, 24 h. inhibition, % at 10 µM;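 active means inhibition of 40% or more at the single tested concentration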;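 further: wild-type TIM10 isogenic control strain grown at permissive 25 °C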
NALP3 yeast inh: blocks the NALP3 inflammasome reconstituted in yeast | AID 2825 | inhibition, % at 10 µM | actives 0.39% (n = 330,000) | Yeast reconstituted NLRP3/ASC/caspase-1, beta-gal luminescence, 24 h;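 active means inhibition of 50% or more; inactive means inhibition below 50%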;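 further: plate controls were induced DMSO wells for no effect and uninduced yeast grown without galactose for full effect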
tim10-1 inh: growth inhibitors of tim10-1 mutant yeast. AID 463190. S. cerevisiae tim10-1 ts strain growth, BacTiter-Glo, 24 h. inhibition, % at 20 µM. actives 2.2% (n = 330,000);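 active means inhibition of at least 40%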;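 further: mutant grown at 25 °C; 0% = DMSO wells with yeast and 100% = wells holding no yeast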
tim23-1 inh: inhibits growth of tim23-1 mutant yeast; AID 463212; S. cerevisiae tim23-1 growth, BacTiter-Glo luminescence, 24 h; actives 1.3% (n = 330,000); inhibition, % at 20 µM;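 active means growth inhibition of the mutant yeast at or above 50%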;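 further: temperature-sensitive mutant grown at 25 °C; plate controls were DMSO-treated mutant yeast for no effect and medium wells lacking yeast for full effect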
SKKanGAS inh: SKKanGAS growth inhibition. S. pyogenes SKKanGAS, kanamycin growth, BacTiter-Glo, 6 h. inhibition, % at 7.5 µM. actives 1.3% (n = 300,000). AID 1662;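 active means mean replicate score, as percent of positive control median, at least 50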;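 further: strain carries kanamycin resistance gene driven by streptokinase promoter and grows in 40 µg/ml kanamycin; loss of luminescence reflects streptokinase promoter inhibition or plain growth inhibition; 0% = median of DMSO wells and 100% = positive control at its reference dose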
PfHsp90 set2: reduces growth (ATP signal) of yeast expressing P. falciparum Hsp90. inhibition, % at 9.4 µM. S. cerevisiae expressing PfHsp90, BacTiter-Glo ATP, 48 h; yeast lacking PDR1 and PDR3 efflux regulators. actives 0.32% (n = 310,000). AID 504621;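 active means every replicate shows inhibition above about 80%, whatever the replicate mean, limit read from the data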;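 further: 0% = DMSO neutral controls and 100% = 20 µM radicicol positive controls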
tim10-1 conf: tim10-1 yeast growth inhibition, confirmed. shares compounds with tim10-1 inh. S. cerevisiae tim10-1 ts strain growth, BacTiter-Glo, 24 h. inhibition, % at 20 µM. actives 56% (n = 7,400). AID 463213;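 active means inhibition of yeast growth at or above a set limit in either of two repeat tests at 20 µM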;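 further: tim10-1 mutant grown at permissive 25 °C to find synthetic lethal compounds; 0% = DMSO yeast wells and 100% = medium wells without yeast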
Active calls of the source: *; ? = inconclusive; · = no result given.

SMILES | TIM10 inh | NALP3 yeast inh | tim10-1 inh | tim23-1 inh | SKKanGAS inh | PfHsp90 set2 | tim10-1 conf
CCOc1ccccc1Nc1ccnc2cc(Cl)ccc12 | 0.6 | 3.2 | 13.7 | 0.1 | -13.8 | -1.9 | ·
COc1ccc(OC)c(-c2cc(C(=O)Nc3c(C)nn(Cc4ccccc4)c3C)no2)c1 | 25.3 | 8.7 | 41.1* | 15.6 | -6.7 | 3.5 | 10.1
Cc1ccc(Cl)c(OC(=O)C2CSC3(C)CCC(=O)N23)c1 (stereo not drawn) | 26.7 | 3.4 | 40.1* | 39.5 | -14.4 | 8.6 | 26.9
COC(=O)c1ccc([C@H](NC(=O)c2ccco2)[C@]2(C)C[C@H]2C2CCCCC2)cc1 | 14.7 | -15.0 | 19.1 | 31.2 | 14.6 | -7.8 | ·
N=c1oc2cc(O)ccc2cc1C(=O)Nc1ccc(Cl)cc1 | 25.2 | -22.6 | 44.4* | 43.5 | 10.8 | 6.6 | 23.9
Cc1cccc(C)c1NC(=O)COc1cccc(/C=N/NC(=O)C(=O)NCc2ccccc2)c1 | -14.2 | -14.8 | -18.9 | -14.6 | -12.6 | 11.6 | ·
CCOC(=O)C1CCCN(C2CC(=O)N(c3cccc(C(F)(F)F)c3)C2=O)C1 (stereo not drawn) | 30.8 | 3.7 | 56.2* | 33.4 | -0.2 | 119.7* | 41.7*
Cc1nn(-c2ccccc2)c(N2CCCC2)c1/C=N/NC(=S)Nc1ccccc1C(F)(F)F | 24.1 | 22.0 | 41.3* | 22.1 | 24.3 | -30.1 | 23.8
CC1CCCC(C)N1/N=C/C=C/c1ccccc1[N+](=O)[O-] (stereo not drawn) | 8.7 | -4.0 | 41.4* | 19.1 | -11.6 | -3.7 | 12.8
O=C(COC(=O)c1ccccn1)NC(=O)c1ccccc1 | 6.8 | 14.2 | 7.0 | -9.3 | · | 12.2 | ·
O=C(Nc1ccc(-c2csc(Nc3ccc(Cl)cc3)n2)cc1)c1ccccc1 | 0.6 | -1.0 | -8.3 | 11.9 | · | -29.4 | ·
O=C(Nc1nn[nH]n1)C12CC3CC(CC(C3)C1)C2 | 14.8 | -3.0 | 14.6 | 26.4 | 1.5 | 24.2 | ·
CC(=O)Oc1ccc(-c2nc(-c3cccnc3)no2)cc1 | 33.0 | 34.0 | 43.1* | 41.8 | ? | 62.2 | 49.0*
O=C(Oc1ccc(N(C(=O)c2ccncc2)S(=O)(=O)c2ccc(Cl)cc2)cc1)c1ccncc1 | 2.6 | 5.3 | -56.7 | 19.0 | 6.4 | ? | ·
CCCC(=O)N1CCN(c2ccc(NC(=O)C(C)(C)C)cc2Cl)CC1 | -12.2 | -9.8 | 22.9 | 7.0 | -14.4 | 6.0 | ·
Cc1ccc(SCC(=O)NCCc2ccc(F)cc2)cc1 | -1.4 | 8.6 | 14.6 | 28.3 | -2.2 | -8.4 | ·
COc1ccccc1N1CCN(S(=O)(=O)c2ccc3nc(-c4ccccc4)[nH]c3c2)CC1 | 30.6 | 19.6 | 42.0* | 36.7 | 21.6 | -17.0 | 27.3
CCc1ccc2[nH]c(=O)c(C3C(C#N)=C(N)Oc4c3ccc3cccnc43)cc2c1 (stereo not drawn) | 25.5 | 20.0 | 41.2* | 36.2 | 57.7* | -11.0 | 11.6
COc1ccc(N2C(=O)CC(Sc3nnc(-c4ccccc4)o3)C2=O)cc1 (stereo not drawn) | 38.7 | 17.9 | 53.4* | 40.6 | -11.7 | -0.3 | 54.9*
COc1cccc(C(=O)Nc2cccc(-c3nc4ncccc4o3)c2C)c1 | 17.4 | 14.1 | 1.9 | 0.2 | -1.9 | -3.7 | ·
CCc1ccc(N2C(=O)CC(N3CCC(C(=O)OC)CC3)C2=O)cc1 (stereo not drawn) | 10.8 | 15.0 | 42.5* | 21.9 | -1.5 | -16.9 | 42.4*
COCCNC(=O)c1c(N)n(/N=C/c2cccs2)c2nc3ccccc3nc12 | 18.8 | 12.5 | 43.5* | 28.1 | 11.6 | -17.0 | 1.9
CCCn1cc(SCC(=O)Nc2ccc3c(c2)OCO3)c2ccccc21 | 14.7 | 27.6 | 42.5* | 29.4 | -2.1 | -1.7 | 21.3
O=C(COc1ccc(Br)cc1)N1CCN(c2ncccn2)CC1 | 8.1 | 29.9 | 0.0 | 14.4 | · | -26.0 | ·
Cc1nc(-c2cccnc2)sc1C(=O)Nc1cccc(C(F)(F)F)c1 | 31.4 | 5.9 | 43.1* | 22.1 | -2.2 | -10.8 | 27.8
SMILES | TIM10 inh | NALP3 yeast inh | tim10-1 inh | tim23-1 inh | SKKanGAS inh | PfHsp90 set2 | tim10-1 conf
COc1ccc2c(C(=O)NCc3ccc4c(c3)OCO4)c(-c3ccc(S(C)(=O)=O)cc3)sc2c1 | 3.0 | 15.4 | 14.6 | 19.4 | · | 6.4 | ·
O=C(NN1CCOCC1)c1ccc(Br)cc1 | 7.6 | 17.7 | 42.3* | 9.8 | -2.6 | 15.6 | -6.2
COc1ccc(S(=O)(=O)N2CCCC(C(=O)NCC3CCCO3)C2)cc1OC (stereo not drawn) | 11.6 | 17.5 | -31.4 | -7.5 | 4.3 | -7.8 | ·
C=CCOC(=O)/C(=C\c1ccccc1)NC(=O)c1ccc(C)cc1 | 25.0 | -17.2 | 40.3* | 21.4 | 5.6 | 2.6 | 26.6
CC(NC(=O)c1ccnc(C(C)(C)C)c1)c1ccccc1 (stereo not drawn) | 15.9 | -0.8 | 20.8 | 3.9 | · | · | ·
CC(Oc1ccccc1F)C(=O)NNC(=O)c1cccc(S(=O)(=O)N2CCN(C)CC2)c1 (stereo not drawn) | -9.2 | 4.8 | 14.8 | 7.0 | · | · | ·
CCOc1ccc(NC(=S)NNc2ccnc3cc(Cl)ccc23)cc1 | 14.3 | 5.4 | 46.9* | 8.9 | -12.1 | · | 4.5
Cc1ccc(C(C)NC(=S)NC2CCCCC2)c(C)c1 (stereo not drawn) | 17.6 | 21.7 | 41.2* | 17.3 | 3.4 | 12.2 | 7.9
CCOC(=O)C(=O)N1CCC(C(=O)OCC)CC1 | -2.0 | 11.1 | 1.9 | 17.4 | 1.8 | -3.8 | ·
O=C(NCC1COc2ccccc2O1)Nc1ccccc1F (stereo not drawn) | 24.3 | 24.5 | 9.2 | 29.1 | 2.7 | -24.6 | ·
C=CC[C@@H]1Cc2c(Br)ccc(Br)c2[C@@H](CC=C)N1 | -1.9 | 9.3 | 40.5* | 29.3 | 10.3 | 8.8 | 27.9
CC(Sc1nnc(NC2CCCCC2)s1)C(=O)Nc1ccc2c(c1)C(=O)c1ccccc1C2=O (stereo not drawn) | 17.2 | 24.2 | 41.9* | 23.0 | 28.2 | -8.0 | 18.9
COc1cc(C(=O)Nc2ccc(C)c(S(=O)(=O)N(C)C)c2)ccc1OCC(=O)N1CCOCC1 | -9.6 | 20.8 | -8.1 | 10.8 | -6.1 | 31.0 | ·
COc1ccc(Br)cc1[C@H]1[C@H]2C=CC[C@@H](C)[C@@H]2C(=O)N1Cc1ccccc1 | 10.2 | 19.5 | 59.7* | 12.0 | 42.3 | -9.5 | 42.3*
COC(=O)C1=C(C)N(C)C(=S)N(C)C1c1cccc(Br)c1 (stereo not drawn) | 25.0 | 19.4 | 41.5* | 44.4 | 18.5 | 28.1 | 27.4
CC(=O)c1ccc(OCCCC(=O)Nc2cccc(S(=O)(=O)N3CCCCC3)c2)cc1 | -0.4 | 8.9 | 22.3 | 13.3 | · | -30.5 | ·
O=C(Nc1nc2ccccc2[nH]1)c1ccc(F)cc1 | 12.6 | 17.6 | 8.5 | 8.0 | -5.3 | · | ·
CC(C)CC(=O)NC(=S)Nc1ccccc1C(F)(F)F | 25.3 | 18.6 | 41.5* | 47.0 | 8.4 | -10.1 | 27.7
COc1ccc(/C=N/NC(=O)CNC(=O)c2ccc3c(c2)OCCO3)c(C(=O)O)c1OC | 1.6 | 0.9 | -7.1 | -6.0 | -2.5 | 13.3 | ·

High-throughput results (PubChem BioAssay)
